The record followed here is PubChem BioAssay.

Each structure is given as a SMILES string. Activity calls are given as the source filed them. How the calls were made is not given here.

This experiment deals with L-lactate dehydrogenase (Plasmodium falciparum (isolate CDC / Honduras)) (UniProt Q27743). The experiment can be described thus: PfLDH activity inhibition – cell lysate, 3D7 strain, counter-screen for P. falciparum growth inhibition project (AID 2304).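 Further: 0% = vehicle and 100% = reference inhibitor.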 To be noted: P. falciparum 3D7 crude extract, LDH APAD/NBT absorbance; at 2 µM; active compounds read high. On the technique in general: The purpose of a counterscreen is to sort out artefacts and off-target activity.
L-lactate dehydrogenase (Plasmodium falciparum (isolate CDC / Honduras)), sequence (Q27743 whole entry, looked up): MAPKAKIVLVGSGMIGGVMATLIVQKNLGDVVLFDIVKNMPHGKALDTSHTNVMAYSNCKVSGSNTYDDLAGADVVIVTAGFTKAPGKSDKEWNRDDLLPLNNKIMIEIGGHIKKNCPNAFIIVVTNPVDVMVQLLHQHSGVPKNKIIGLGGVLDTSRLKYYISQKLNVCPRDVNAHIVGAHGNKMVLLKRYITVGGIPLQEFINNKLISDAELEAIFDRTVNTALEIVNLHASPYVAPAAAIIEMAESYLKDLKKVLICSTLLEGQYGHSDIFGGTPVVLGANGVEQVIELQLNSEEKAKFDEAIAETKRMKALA
Broadly, the inhibition is the relative decrease from the control value, in per cent. As for `COc1ccc(Cc2cnc(N)nc2N)cc1OCCCOc1ccccc1`, the inhibition was 6% (inactive).

On to `CCOC(=O)c1c(-c2ccccc2)c(C(=O)OCC)n2ccccc12`, for which the inhibition is -1% (inactive).

With `Cc1cc(=O)c(-c2ccc(S(=O)(=O)c3ccc(Cl)cc3)cc2)c(C)[nH]1`, the inhibition is 4% (inactive).

`Cc1[nH]c(C)c(-c2ccc(Oc3ccc(Cl)cc3)c(Cl)c2)c(=O)c1Br`: the inhibition was -1% (inactive).

As to `COc1ccc2c(CNCCCCCCNCc3c(OC)ccc4cc(OC)ccc34)c(OC)ccc2c1`, the inhibition is -7% (inactive).

Turning to `Cc1cc2c3c(N)nc(N)nc3ccc2n1C`, the inhibition was -5% (inactive).

Take `COc1ccc(Cc2cnc3nc(N)nc(N)c3c2C)cc1OC`: the inhibition was -5% (inactive).

Turning to `Nc1nc(N)c2c(Oc3ccc(Cl)c(Cl)c3)cccc2n1`, the inhibition is -5% (inactive).

With `CCCCCCCN(Cc1ccc(OC(C)(C)C(=O)OCC)cc1)C(=O)Cc1ccc(F)cc1F`, the inhibition was -3% (inactive).

Turning to `Oc1c(CNC2CCCCC2)cc(Cl)c2ccccc12`, the inhibition was 0% (inactive).

Consider `COc1ccc2c(c1CNCCCCCCNCc1c(OC)ccc3c1CCCC3)CCCC2`, for which the inhibition was 6% (inactive).

With `COc1cc(Cc2cnc(N)nc2N)cc(OCCCCCCC(=O)O)c1OC`, the inhibition was -4% (inactive).

Regarding `CCCCNCCOc1ccc(-c2nc(-c3ccccc3)c(-c3ccccc3)[nH]2)cc1`, the inhibition is -5% (inactive).

For `Nc1nc(N)c2c(Sc3ccc(F)cc3)cccc2n1`, the inhibition is 3% (inactive).

`Cc1[nH]c(C)c(-c2ccc(Oc3ccc(F)cc3)cc2)c(=O)c1Br`: the inhibition was -1% (inactive).

For `Cc1[nH]c(C)c(-c2ccc(-c3ccc(F)cc3)cc2)c(=O)c1Cl`, the inhibition was -2% (inactive).
